Usually inhibition stands for the change of the read-out against control, counted positive when it falls.

Screen size: about 330,000 compounds; about 1,900 (0.58%) were called active. Not shown: some 4% with an inconclusive outcome. No stated cut-off is given here; in the data, inconclusive means inhibition above about 70% without an active follow-up result; inactive means below that. These entries were drawn from the full list. Results with a measured potency or affinity are listed apart.

This assay is described as follows: M. tuberculosis growth inhibition, HTS (AID 449762).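 Further: bacterial growth assessed after seven days of incubation.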 The following applies: M. tuberculosis H37Rv growth inhibition, 7H9 media; at 25 µM; hits give high values.
As for `CCn1c(O)c(N=Nc2cccc(S(=O)(=O)N3CCOCC3)c2)c(=O)n(CC)c1=S`, the inhibition is -2.11% (inactive). For `O=C(Nc1cccc(C(=O)N2CCCc3ccccc32)c1)c1ccccc1` the value was 6.88% (inactive); for `COc1ccccc1C(=O)NC(=O)Nc1c(C)cc(C)cc1C`, 1.95% (inactive); for `COc1ccc(-c2nc(-c3ccncc3)no2)c(OC)c1`, 4.47% (inactive).

Take `COc1ccc(S(=O)(=O)N2CCC(c3cc(-c4cccc5ccccc45)n[nH]3)CC2)cc1`: the inhibition was 66.5% (inactive). For `COc1cccc(NS(=O)(=O)c2nc3nc(C)cc(C)n3n2)c1` the value was -2.88% (inactive); for `COc1ccc(S(=O)(=O)Nc2c(F)cccc2F)cc1`, 6.44% (inactive); for `COc1ccc(CNS(=O)(=O)c2cc3c4c(c2)C(C)C(=O)N4CCC3)cc1` (stereo not given), -1.95% (inactive). For `COc1ccc(CCC(=O)NCCS(=O)(=O)N2CCN(c3ccccc3F)CC2)cc1` the value was 9.75% (inactive).

Take `CN1CCCN(C(=O)c2cccc(Br)c2)CC1`: the inhibition is -4.86% (inactive). Then `c1ccc(-c2nc(-c3ccccn3)nc(-c3ccccn3)n2)nc1`, with 14.8% (inactive).

As for `c1ccc(-c2ccccn2)nc1`, the inhibition was 11.8% (inactive). For `c1ccc(-c2nnc(-c3ccccn3)c(-c3ccccn3)n2)nc1` the value was 0.73% (inactive).

`CC(C)Nc1nc(-c2ccccn2)nc(-c2ccccc2)c1C#N`: the inhibition is -1.18% (inactive). For `O=C(NCC(c1cccnc1)N1CCN(c2ccc(F)cc2)CC1)Oc1ccccc1` (stereo not given) the value was -8.33% (inactive); for `CCc1cccc(NC(=O)CCCN2C(=O)NC(C)(C)C2=O)c1`, -11.7% (inactive); for `C[C@@H]1CCCCCCCCC(=O)OCCN(C(=O)OC(C)(C)C)[C@H](C)CCCCCCCCC(=O)OCCN1C(=O)OC(C)(C)C`, 3.06% (inactive). For `C[C@@H]1CCCCCCCCC(=O)OCCN(C(=O)OC(C)(C)C)[C@H](C)CCCCCCCCC(=O)OCCN(C(=O)OC(C)(C)C)[C@H](C)CCCCCCCCC(=O)OCCN(C(=O)OC(C)(C)C)[C@H](C)CCCCCCCCC(=O)OCCN1C(=O)OC(C)(C)C` the value was -0.93% (inactive); for `COc1ccc(N2CCN(C(=O)CCNS(=O)(=O)c3ccc(C)cc3)CC2)cc1`, -1.98% (inactive). For `C[C@H](NC(=O)N1CCn2c1nc1ccccc12)C(=O)N1CCCCC1` the value was -4.78% (inactive). Take `CN(CCOc1ccccc1)C(=O)C1CCC(=O)N(CCCN2CCOCC2)C1` (stereo not given): the inhibition is 14.5% (inactive). Take `Nc1nc2ccccc2n1CCOc1ccc(Cl)cc1`: the inhibition is 9.81% (inactive). For `Nc1nc2ccccc2n1CCOc1ccc(F)cc1` the value was 41.5% (inactive); for `CN(C)S(=O)(=O)c1cc(NC(=O)CN2CCN(c3ccccc3)CC2)ccc1Cl`, 1.87% (inactive). Then `Cc1cc(C2=NNC(=NC3CC3)SC2)c(C)n1-c1c(C)n(C)n(-c2ccccc2)c1=O`, with 0.5% (inactive); and `CN=C1NN=C(c2cc(C)n(-c3c(C)n(C)n(-c4ccccc4)c3=O)c2C)CS1`, with 10.5% (inactive); and `CCN=C1NN=C(c2c[nH]c3ccccc23)CS1`, with 0.3% (inactive). Then `c1ccc2c(C3=NNC(=NC4CC4)SC3)c[nH]c2c1`, with -4.02% (inactive). Take `COc1ccc(CC(=O)Nc2ccc(C#N)c(Cl)c2)cc1S(=O)(=O)N1CCOCC1`: the inhibition is 3.7% (inactive). For `COc1ccnc(Oc2ccc(F)cc2)c1C(=O)N/C=N/OCc1cccc(F)c1` the value was 24.6% (inactive). Then `CC(C)(C)C1CCc2c(sc3nc(SCC(=O)O)nc(N)c23)C1` (stereo not given), with 6.02% (inactive); and `CC(=O)N1CCN(c2nc(C)nc3sc4c(c23)CCC(C)C4)CC1` (stereo not given), with -0.41% (inactive). Then `CCCSc1nnc2n(C)c(=O)c3c4c(sc3n12)CCC4`, with 9.4% (inactive). In the case of `C=C(C)CSc1nnc2n(C)c(=O)c3c4c(sc3n12)CCC4`, the inhibition was 4.7% (inactive).

With `NC(=O)CSc1nc(N)c2c3c(sc2n1)CCCCC3`, the inhibition was 42.6% (inactive).

`Cc1nc(N2CCN(C(=O)c3cnccn3)CC2)c2c3c(sc2n1)CC(C(C)(C)C)CC3` (stereo not given): the inhibition is -2.07% (inactive). Then `CC(C)(C)[C@H]1COC(=O)[C@@H](Cc2ccc(F)cc2)C/C=C\C[C@@H](CC(=O)N[C@@H](CO)Cc2ccccc2)C(=O)N1`, with -8.38% (inactive). For `Cc1cc(OCC(=O)NCCCN2CCOCC2)c2c(C)cc(=O)oc2c1` the value was 3.65% (inactive); for `O=C(Cc1c(Cl)cccc1Cl)N1CCN(Cc2ccccc2)CC1`, 7.3% (inactive); for `C/C(=N\NC(=O)c1ccc(Cn2cc(Br)cn2)o1)c1cccc(NC(=O)C(C)(C)C)c1`, -8.27% (inactive).

For the molecule `COc1cccc(CN(C)CC(=O)Nc2ccccc2C(=O)Nc2ccccc2)c1OC`, the inhibition is -3.55% (inactive). Then `CN(CC(=O)Nc1ccc(F)cc1)C(=O)COC(=O)c1cc(S(=O)(=O)N(C)C)ccc1N1CCCC1`, with 0.17% (inactive); and `CCc1ccc2[nH]c(C(=O)Nc3ccc(C)c(F)c3)cc2c1`, with 6.38% (inactive). On to `Cc1cc(C)c2cc(C(=O)Nc3ccc4c(c3)OCO4)[nH]c2c1`, for which the inhibition was -1.94% (inactive). For `Cc1cccc(NC(=O)C2CCN(S(=O)(=O)c3c(C)noc3C)CC2)c1` the value was 8.96% (inactive). Then `c1cc[n+](CCCC[n+]2ccccc2)cc1`, with -7% (inactive); and `c1cc[n+](CCC[n+]2ccccc2)cc1`, with 1.9% (inactive); and `O=C(Nc1ccc(F)cc1)c1cnc(-c2ccccc2)nc1-c1ccccc1`, with -11.2% (inactive). For `CCCOc1ccc2[nH]c(C(=O)N/N=C/c3cc(OC)c(OC)c(OC)c3)cc2c1` the value was 4.27% (inactive); for `CCOc1ccc(CCNC(=O)Cc2ccc(NC3=NC4CS(=O)(=O)CC4S3)cc2)cc1` (stereo not given), -10.9% (inactive); for `COCCn1c(=NC(=O)CSC(C)=O)sc2cc(OC)ccc21`, -1.47% (inactive). In the case of `CS(=O)(=O)c1ccc(C(=O)NCc2ccccc2F)cc1`, the inhibition was -1.2% (inactive). As to `CS(=O)(=O)c1ccc(C(=O)NC(Cc2ccccc2)c2ccccc2)cc1` (stereo not given), the inhibition is -2.61% (inactive). Then `Cn1cc(C(=O)N2CCCCC2)c2ccccc21`, with 5.24% (inactive); and `CCCCC[C@@H]1C=C(C(=O)O)[C@H](c2cccc(C)c2)N1S(=O)(=O)c1ccc(C)cc1`, with 9.09% (inactive); and `S=C(NCCNC(=S)Nc1ccccc1)Nc1ccccc1`, with -0.85% (inactive).

In the case of `COc1ccc(C(CNc2nc(-c3cccnc3)nc3ccccc23)N(C)C)cc1` (stereo not given), the inhibition was -3.31% (inactive). Then `COC(=O)C1=C(C)N(C)C(=S)NC1c1c(OC)ccc2ccccc12` (stereo not given), with 8.17% (inactive); and `O=C1NCN(c2ccccc2)C12CCNCC2`, with -2.9% (inactive); and `O=C1NCN(c2ccccc2)C12CCN(c1nnnn1-c1ccccc1)CC2`, with -2.38% (inactive). Then `COc1ccc(S(=O)(=O)N(C)CC(=O)NC2CCCC2)cc1OC`, with -0.73% (inactive); and `CC(=O)Nc1cccc(NC(=O)C2C3C=CC(C3)C2C(=O)O)c1` (stereo not given), with 1.17% (inactive). For the molecule `Cc1ccc(-c2ccccc2NC(=O)C2C3C=CC(C3)C2C(=O)O)o1` (stereo not given), the inhibition was 3.02% (inactive). Then `CCCCOc1ccc(C(=O)N2CCN(c3ccc(N4CCOCC4)nn3)CC2)cc1`, with 37.3% (inactive); and `CNC1=C([N+](=O)[O-])CC([N+](=O)[O-])=C(N2CCNCC2)N1C`, with 1.39% (inactive); and `Cc1nn(Cc2ccccc2)c(Cl)c1C(=O)OCC(=O)NC(=O)NC12CC3CC(CC(C3)C1)C2`, with 3.45% (inactive). Then `Cc1c2ccccc2nc2ccccc12`, with 21.6% (inactive). Then `CC1CCc2nc3ccccc3c(C(=O)OCC(=O)NC3CCS(=O)(=O)C3)c2C1` (stereo not given), with 9.92% (inactive); and `CCOC(=O)c1cc(-c2ccc(N3CCOCC3)cc2)nn1-c1ccc(F)cc1F`, with 30.5% (inactive).

On to `CCOC(=O)c1cc(-c2ccc(N3CCOCC3)cc2)nn1-c1ccccc1C(=O)O`, for which the inhibition is -2.68% (inactive). For `COc1ccccc1N1CCN(c2nnc(-c3ccc(F)cc3)c3ccccc23)CC1` the value was -0.63% (inactive).

For `COc1cc(C(=O)N/C(=C\c2cn(S(=O)(=O)N(C)C)c3ccccc23)C(=O)N2CCCC2)cc(OC)c1OC`, the inhibition is 7.41% (inactive). Then `COc1cc(/C=N/n2cc(-c3ccccc3)[nH]c2=S)cc(OC)c1O`, with -4.41% (inactive); and `Cc1ccc(-n2cnc3scc(-c4cccs4)c3c2=O)cc1`, with 9.75% (inactive). For `O=c1cc(/C=C/c2ccccc2)oc2c1ccc1ccccc12` the value was -0.73% (inactive); for `O=c1cc(-c2ccccc2)oc2ccccc12`, -7.12% (inactive); for `CN1CCCN(C(=O)c2cc(-c3ccc(Cl)c(Cl)c3Cl)nc3ccccc23)CC1`, 5.52% (inactive). For `CCOCCCNC(=O)C(NC(=O)Cc1cccs1)c1ccc(OC)cc1` (stereo not given), the inhibition is 3.59% (inactive). For `CCOC(=O)c1sc(C)c2c(=O)n(CC)nnc12` the value was -7.87% (inactive).

Consider `CCOC(=O)c1sc(C)c2c(=O)n(CCc3ccccc3)nnc12`, for which the inhibition is -10.6% (inactive). Then `COC(=O)C1=C(C)N(CCCC(=O)O)C(=O)NC1c1ccc(Br)cc1` (stereo not given), with 2.77% (inactive); and `COCCn1cc(C(=S)N2CCCCC2)c2ccccc21`, with 5.15% (inactive); and `CCOc1ccc(NS(=O)(=O)c2ccc(C(=O)NCCN3CCOCC3)cc2)cc1`, with -3.65% (inactive).

Consider `NC(=S)N/N=C/c1ccc(-c2cc(Cl)cc(Cl)c2)o1`, for which the inhibition was -4.69% (inactive). On to `CCNC(=S)N/N=C/c1ccc(-c2ccccc2)o1`, for which the inhibition was -5.23% (inactive). For `CC(=O)N1CCN(C(=O)C(Cc2ccccc2)NC(=O)c2ccccc2)CC1` (stereo not given) the value was -1.96% (inactive). For the molecule `COc1cc(CSC)nc(-c2ccccc2)n1`, the inhibition was -6.71% (inactive). For `CC(=O)N1N=C(c2ccc(Cl)cc2)CC1c1ccc([N+](=O)[O-])cc1` (stereo not given) the value was -2.62% (inactive). For `CC1(O)CC(c2ccc(Cl)cc2)=NN1C(=O)c1ccc(Cl)cc1` (stereo not given) the value was 47.7% (inactive); for `CC(=O)Nc1ccc(NC(=O)CCn2c(=S)oc3ccccc32)cc1`, 0.4% (inactive).

(Values after PubChem BioAssay AID449762 (Southern Research Specialized Biocontainment Screening …, 2010).)
